Source: the supplement of paper PMC11732987, “Enantioselective OTUD7B fragment discovery through chemoproteomics screening and high-throughput optimisation” (Communications Chemistry, 2025)

Key:
Assay in all cases: log2 ratio of Biotin-Ahx-Ub-VS probe labelling (fragment/DMSO); higher = less target engagement (more negative = stronger competition), active = hit call of the paper (q ≤ 0.05, log2 ratio ≤ -1)
Conditions in all cases: compound concentration: 200 uM; treatment time: 3 h
[1] = molecular target: T1, OTUD6B (UniProt Q8N6M0)
T1 sequence (whole entry): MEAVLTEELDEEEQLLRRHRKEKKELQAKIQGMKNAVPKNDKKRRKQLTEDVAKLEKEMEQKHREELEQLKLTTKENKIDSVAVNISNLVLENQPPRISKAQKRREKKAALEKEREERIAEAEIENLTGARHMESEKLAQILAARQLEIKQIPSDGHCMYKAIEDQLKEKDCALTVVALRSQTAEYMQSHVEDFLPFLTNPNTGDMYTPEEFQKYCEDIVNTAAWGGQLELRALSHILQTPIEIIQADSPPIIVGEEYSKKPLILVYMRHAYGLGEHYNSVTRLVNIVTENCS
In short: (§1)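 Labelled DUBs from HEK293T lysate were NeutrAvidin-enriched, digested with LysC and trypsin, and run by diaPASEF LC-MS/MS. Before that, each 495 µg sample in Tris/CHAPS/IGEPAL buffer with protease inhibitors was treated in triplicate with fragment at 200 µM or vehicle for 3 h, then with Biotin-Ahx-Ub-VS at 0.5 µM final for 1 h. Values are average log2 ratios of fragment over vehicle by unpaired t-test, based on global-median-normalised Spectronaut label-free quantities from proteins with ≥2 unique peptides.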

[2] = molecular target: T2, OTUD7B (UniProt Q6GQQ9)
T2 sequence (whole entry): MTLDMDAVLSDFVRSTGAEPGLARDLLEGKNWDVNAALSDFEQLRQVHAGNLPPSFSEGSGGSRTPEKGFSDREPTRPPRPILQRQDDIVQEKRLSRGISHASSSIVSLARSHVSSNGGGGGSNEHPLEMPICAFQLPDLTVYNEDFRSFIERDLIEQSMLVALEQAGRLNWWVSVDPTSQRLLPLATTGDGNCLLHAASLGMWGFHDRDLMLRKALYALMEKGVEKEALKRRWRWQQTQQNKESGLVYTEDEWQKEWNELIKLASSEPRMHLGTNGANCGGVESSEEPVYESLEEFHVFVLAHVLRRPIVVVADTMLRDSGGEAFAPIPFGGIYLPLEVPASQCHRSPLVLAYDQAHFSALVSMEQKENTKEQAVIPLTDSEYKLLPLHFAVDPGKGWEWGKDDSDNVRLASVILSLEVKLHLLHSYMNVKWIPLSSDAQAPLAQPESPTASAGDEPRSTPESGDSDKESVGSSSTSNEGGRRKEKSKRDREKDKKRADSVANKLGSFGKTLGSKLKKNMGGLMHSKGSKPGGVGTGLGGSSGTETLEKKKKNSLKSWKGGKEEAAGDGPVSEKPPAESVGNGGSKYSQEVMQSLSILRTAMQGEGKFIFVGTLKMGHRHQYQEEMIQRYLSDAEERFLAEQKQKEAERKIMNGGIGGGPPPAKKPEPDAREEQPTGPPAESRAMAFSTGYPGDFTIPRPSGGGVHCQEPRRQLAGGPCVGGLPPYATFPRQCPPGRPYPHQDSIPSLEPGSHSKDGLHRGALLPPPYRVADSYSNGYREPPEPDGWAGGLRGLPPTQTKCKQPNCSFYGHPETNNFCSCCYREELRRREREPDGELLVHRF
In short: as §1

[3] = molecular target: PRPF8 (UniProt Q6P2Q9)
In short: as §1

[4] = molecular target: T3, PSMD7 (UniProt P51665)
T3 sequence (whole entry): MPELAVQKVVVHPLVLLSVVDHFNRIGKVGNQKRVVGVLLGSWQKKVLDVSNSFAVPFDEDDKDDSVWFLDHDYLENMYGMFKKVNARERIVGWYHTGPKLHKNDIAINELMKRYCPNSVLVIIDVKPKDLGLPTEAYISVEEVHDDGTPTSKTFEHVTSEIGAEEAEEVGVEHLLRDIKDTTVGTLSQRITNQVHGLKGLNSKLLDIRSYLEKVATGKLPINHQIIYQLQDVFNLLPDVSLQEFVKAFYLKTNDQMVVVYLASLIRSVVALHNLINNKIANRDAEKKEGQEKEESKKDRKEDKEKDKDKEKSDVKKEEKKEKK
In short: as §1

[5] = molecular target: UCHL1 (UniProt P09936)
UCHL1, sequence (P09936 whole entry, looked up): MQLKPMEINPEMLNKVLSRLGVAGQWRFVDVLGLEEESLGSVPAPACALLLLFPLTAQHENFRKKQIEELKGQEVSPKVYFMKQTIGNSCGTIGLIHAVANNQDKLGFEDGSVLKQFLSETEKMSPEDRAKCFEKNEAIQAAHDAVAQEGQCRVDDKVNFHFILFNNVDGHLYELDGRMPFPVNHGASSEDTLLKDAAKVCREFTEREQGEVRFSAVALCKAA
In short: as §1

[6] = molecular target: T4, UCHL3 (UniProt P15374)
T4 sequence (whole entry): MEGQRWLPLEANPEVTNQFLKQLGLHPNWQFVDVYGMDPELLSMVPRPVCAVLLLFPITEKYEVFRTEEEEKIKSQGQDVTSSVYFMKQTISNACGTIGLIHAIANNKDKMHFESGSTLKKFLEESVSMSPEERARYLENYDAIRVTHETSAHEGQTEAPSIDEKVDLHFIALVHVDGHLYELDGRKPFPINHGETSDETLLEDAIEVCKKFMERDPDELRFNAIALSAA
In short: as §1

[7] = molecular target: T5, UCHL5 (UniProt Q9Y5K5)
T5 sequence (whole entry): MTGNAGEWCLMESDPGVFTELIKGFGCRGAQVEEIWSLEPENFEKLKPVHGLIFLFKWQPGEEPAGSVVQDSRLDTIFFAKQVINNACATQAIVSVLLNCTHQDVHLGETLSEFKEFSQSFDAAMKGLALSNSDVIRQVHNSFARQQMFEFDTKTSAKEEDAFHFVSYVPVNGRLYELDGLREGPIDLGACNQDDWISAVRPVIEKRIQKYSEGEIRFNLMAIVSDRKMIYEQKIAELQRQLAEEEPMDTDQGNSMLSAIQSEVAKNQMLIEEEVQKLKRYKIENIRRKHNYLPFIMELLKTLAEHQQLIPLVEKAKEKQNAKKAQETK
In short: as §1

[8] = molecular target: USP10 (UniProt Q14694)
USP10, sequence (Q14694 whole entry): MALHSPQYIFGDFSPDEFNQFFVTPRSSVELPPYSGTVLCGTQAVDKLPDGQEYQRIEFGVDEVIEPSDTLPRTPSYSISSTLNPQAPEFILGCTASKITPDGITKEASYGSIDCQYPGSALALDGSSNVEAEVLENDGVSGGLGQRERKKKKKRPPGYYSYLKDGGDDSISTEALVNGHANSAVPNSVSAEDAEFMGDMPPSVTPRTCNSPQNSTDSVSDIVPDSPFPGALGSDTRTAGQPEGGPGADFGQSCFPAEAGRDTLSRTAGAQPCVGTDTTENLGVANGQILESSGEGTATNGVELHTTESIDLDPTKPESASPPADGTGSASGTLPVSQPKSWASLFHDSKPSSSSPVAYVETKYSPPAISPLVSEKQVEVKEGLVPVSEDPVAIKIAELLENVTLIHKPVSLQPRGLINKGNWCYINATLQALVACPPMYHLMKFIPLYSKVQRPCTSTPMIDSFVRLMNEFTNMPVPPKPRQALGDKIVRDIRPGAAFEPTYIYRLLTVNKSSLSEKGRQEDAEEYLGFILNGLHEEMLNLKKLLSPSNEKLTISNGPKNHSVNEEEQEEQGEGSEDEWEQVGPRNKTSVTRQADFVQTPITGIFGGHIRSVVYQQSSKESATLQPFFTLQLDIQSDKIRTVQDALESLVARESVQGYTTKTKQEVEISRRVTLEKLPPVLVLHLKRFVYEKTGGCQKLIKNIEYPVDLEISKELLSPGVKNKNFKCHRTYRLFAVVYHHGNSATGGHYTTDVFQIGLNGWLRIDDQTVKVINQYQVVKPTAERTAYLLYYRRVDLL
In short: as §1

[9] = molecular target: T6, USP15 (UniProt Q9Y4E8)
T6 sequence (whole entry): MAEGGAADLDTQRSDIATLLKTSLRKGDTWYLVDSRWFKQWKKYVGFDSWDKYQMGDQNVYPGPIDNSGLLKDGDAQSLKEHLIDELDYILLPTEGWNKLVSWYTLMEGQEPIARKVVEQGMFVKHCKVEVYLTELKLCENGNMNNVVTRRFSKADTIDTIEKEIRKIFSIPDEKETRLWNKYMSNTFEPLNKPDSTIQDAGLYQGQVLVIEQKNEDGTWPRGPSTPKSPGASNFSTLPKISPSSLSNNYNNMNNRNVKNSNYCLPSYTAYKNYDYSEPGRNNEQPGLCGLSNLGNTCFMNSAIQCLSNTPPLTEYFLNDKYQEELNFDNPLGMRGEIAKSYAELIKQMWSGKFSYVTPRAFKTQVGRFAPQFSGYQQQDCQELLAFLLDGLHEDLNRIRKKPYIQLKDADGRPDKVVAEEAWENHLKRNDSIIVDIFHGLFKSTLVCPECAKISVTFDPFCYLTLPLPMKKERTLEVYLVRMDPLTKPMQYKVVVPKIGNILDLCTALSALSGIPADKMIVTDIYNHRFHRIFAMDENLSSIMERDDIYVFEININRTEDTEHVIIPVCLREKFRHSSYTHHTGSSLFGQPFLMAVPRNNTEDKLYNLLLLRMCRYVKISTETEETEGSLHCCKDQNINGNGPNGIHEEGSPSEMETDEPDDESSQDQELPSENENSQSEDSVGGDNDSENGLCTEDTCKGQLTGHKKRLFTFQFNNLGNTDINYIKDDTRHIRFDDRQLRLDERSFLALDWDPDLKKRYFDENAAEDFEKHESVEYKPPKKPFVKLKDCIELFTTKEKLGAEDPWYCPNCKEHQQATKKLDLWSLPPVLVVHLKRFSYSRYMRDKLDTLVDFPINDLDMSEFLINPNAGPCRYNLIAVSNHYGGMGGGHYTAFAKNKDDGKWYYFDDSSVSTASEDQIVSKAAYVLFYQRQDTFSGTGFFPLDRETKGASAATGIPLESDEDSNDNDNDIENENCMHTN
In short: as §1

Measured: log2 ratio of Biotin-Ahx-Ub-VS probe labelling

Cc1cccc(C)c1NC(=O)CCl
active: [5] -1.48
inactive: [1] -0.307 | [2] -0.52 | [3] -0.0544 | [4] -0.245 | [6] 0.0922 | [7] -0.309 | [8] -0.108 | [9] -0.203
